{
  "source": "PubChem BioAssay (EPA / NIEHS)",
  "note": "Several values for one entry are separate records, joined by “and”; a condition that tells them apart may be missing. Equal entries are not always repeated. Results filed as inconclusive are left out. Some compounds were tested as several samples or in several runs, with calls that do not always agree. Activity calls are given as the source filed them. The calls were made as follows: active = hit-call score of the fitted dose curve at least 0.9, where 1 is the maximum; inconclusive = response in the unintended direction; inactive = score below 0.9.",
  "data": [
    {"assay": "CCTE_Shafer_MEA_dev_bursting_electrodes_number: CCTE's Neural Network Formation Assay for Number of Bursting Electrodes, Shafer Lab (AID 2284043)", "description": "CCTE_Shafer_MEA_dev assay is conducted using Axion Biosystems 48 well microelectrode array (MEA) plates and Maestro recording system. Each well of the MEA plate contains a grid of 16 microelectrodes embedded in the culture surface. Electrically active cells, such as neurons, can be cultured over the electrodes, and electrical activity in these cells can be recorded extracellularly. The spontaneous firing of neurons is captured from each electrode on a microsecond timescale providing both temporally and spatially precise data. […] The CCTE_Shafer_MEA_dev assay uses primary cultures of rat cortical neurons. Recordings are made on days post-plating 5, 7, 9 and 12. As these cultures mature over time, neural networks develop functional activity and form cohesive networks in which electrical activity can be highly coordinated. CCTE_Shafer_MEA_dev_bursting_electrodes_number is 1 of 19 assay components of the CCTE_Shafer_MEA_dev assay. It measures the number of electrodes in a well with a burst rate of at least 1 burst (temporally-clustered group of action potential firing) every 2 minutes during a recording in a microelectrode array (MEA) using Axion Biosystems Maestro 768 channel amplifier with the AxIS adaptive spike detector. To collapse across multiple recordings made on days post-plating 5, 7, 9 and 12, the trapezoidal area-under-the-curve of the component is calculated.Data from the assay component CCTE_Shafer_MEA_dev_bursting_electrodes_number was analyzed into 1 assay endpoint. This assay endpoint, CCTE_Shafer_MEA_dev_bursting_electrodes_number, was analyzed in the negative analysis fitting direction relative to DMSO as the negative control and baseline of activity. Using a type of functional reporter, gain or loss-of-signal activity can be used to understand electrical activity.\nOn the day prior to culture, each well was coated thoroughly with 150 uL of 0.05% polyethyleneimine (PEI, Sigma Cat P3143) in 50 mM HEPES (Sigma Cat H7523) at a pH of 8. The plate was incubated at 37C for one hour. PEI was rinsed out with 500 uL of sterile water three times. Plates were stored at 4C until the day of culture. This culture was plated at a seeding density of 1.5 x 10^5 cells/well on a 48-well MEA plate, prepared as described above. Cells were administered via a 25 uL media/laminin ([…]; Sigma Cat L2020-1MG) drop directly onto the microelectrode array, as adding the cells with the laminin results in better attachment than pre-coating with laminin. After 2 hours, an additional 475 uL of cortical media was added and the cells returned to the incubator. Exposure starts at day 0 of plating and is continued over twelve days of network development until the experiment is terminated. Cells are fed with fresh medium on DIV 5 and 9, following the recordings on those days. The entire volume of media in the well is exchanged and any vehicle or compound treatment is renewed. Complete details are found in OP-NHEERL/ISTD/SBB/TJS/2015-03-r0 (available on request, email shafer.tim@epa.gov). Measurement of the electrical activity is non-invasive, and recordings can be made from the same plate over multiple different days of the culture. In cortical neurons, this allows for the measurement of extracellular action potentials over the period during which networks form in the MEA plate.", "values": [
      {"smiles": "COP(=O)(NC(C)=O)SC", "note": "(configuration not stated)", "outcome": "inactive"},
      {"smiles": "C[Si](Cn1cncn1)(c1ccc(F)cc1)c1ccc(F)cc1", "AC50": "8.85 µM (active)"},
      {"smiles": "CN(C)[C@@H]1C(=O)C(C(N)=O)=C(O)[C@@]2(O)C(=O)C3=C(O)c4c(O)cccc4[C@@](C)(O)[C@H]3[C@H](O)[C@@H]12", "AC50": "22.7 µM (active)"},
      {"smiles": "CCOP(=S)(OCC)Oc1ccc([N+](=O)[O-])cc1", "outcome": "inactive"},
      {"smiles": "CC[C@H](C)[C@H]1O[C@]2(C=C[C@@H]1C)C[C@@H]1C[C@@H](C/C=C(\\C)[C@@H](O[C@H]3C[C@H](OC)[C@@H](O[C@H]4C[C@H](OC)[C@@H](NC)[C@H](C)O4)[C@H](C)O3)[C@@H](C)/C=C/C=C3\\CO[C@@H]4[C@H](O)C(C)=C[C@@H](C(=O)O1)[C@]34O)O2", "AC50": "43.5 nM (active) and 3.01 nM (active)"},
      {"smiles": "CCOP(=O)(OCC)Oc1cc(C)nc(C(C)C)n1", "outcome": "inactive"},
      {"smiles": "CCCSP(=O)(OCC)SCCC", "AC50": "24.9 µM (active) and 22.7 µM (active)"},
      {"smiles": "CCOP(=O)(NC(C)C)Oc1ccc(SC)c(C)c1", "note": "(configuration not stated)", "outcome": "inactive", "AC50": "32.3 µM (active)"},
      {"smiles": "CC(C)[C@H](C(=O)O[C@H](C#N)c1cccc(Oc2ccccc2)c1)c1ccc(Cl)cc1", "AC50": "4.15 µM (active)"},
      {"smiles": "CCOP(=S)(OCC)Oc1ccc2c(C)c(Cl)c(=O)oc2c1", "AC50": "50 µM (active)"},
      {"smiles": "CC(=NC#N)N(C)Cc1ccc(Cl)nc1", "outcome": "inactive"},
      {"smiles": "CSC1=N[C@@](C)(c2ccccc2)C(=O)N1Nc1ccccc1", "outcome": "inactive"},
      {"smiles": "O=[N+]([O-])c1cc(C(F)(F)F)c(Cl)c([N+](=O)[O-])c1Nc1ncc(C(F)(F)F)cc1Cl", "AC50": "0.374 µM (active)"},
      {"smiles": "CON=C(C(=O)OC)c1ccccc1CON=C(C)c1cccc(C(F)(F)F)c1", "AC50": "728 nM (active) and 758 nM (active)"},
      {"smiles": "C=C(C)[C@H]1Cc2c(ccc3c2O[C@@H]2COc4cc(OC)c(OC)cc4[C@@H]2C3=O)O1", "AC50": "22.8 nM (active) and 12.4 nM (active)"},
      {"smiles": "COP(=O)(OC)OC(Br)C(Cl)(Cl)Br", "note": "(configuration not stated)", "AC50": "6.36 µM (active) and 12.9 µM (active)"},
      {"smiles": "COP(=O)(OC)C(O)C(Cl)(Cl)Cl", "note": "(configuration not stated)", "AC50": "36.9 µM (active) and 15 µM (active)"},
      {"smiles": "S=C1NCCN1", "outcome": "inactive"},
      {"smiles": "CCOP(=S)(OCC)SCCSCC", "outcome": "inactive"},
      {"smiles": "CC(C)N(C(=O)SCC(Cl)=C(Cl)Cl)C(C)C", "AC50": "15 µM (active)"},
      {"smiles": "C[N+]1(C)CCCCC1", "outcome": "inactive"},
      {"smiles": "CCCCSP(=O)(SCCCC)SCCCC", "AC50": "32 µM (active) and 15.8 µM (active)"},
      {"smiles": "C#CCC1=C(C)C(OC(=O)C2C(C=C(C)C)C2(C)C)CC1=O", "note": "(configuration not stated)", "AC50": "4.27 µM (active)"},
      {"smiles": "CCOP(=S)(OCC)Oc1cc(C)nc(C(C)C)n1", "AC50": "60.2 µM (active)"},
      {"smiles": "CN1COCN(Cc2cnc(Cl)s2)C1=N[N+](=O)[O-]", "outcome": "inactive"},
      {"smiles": "CCOP(=S)(OCC)OC(Cl)C(Cl)(Cl)Cl", "note": "(configuration not stated)", "AC50": "31.8 µM (active) and 23.2 µM (active)"},
      {"smiles": "CC1=NNC(=O)N(/N=C/c2cccnc2)C1", "outcome": "inactive"},
      {"smiles": "CCCSP(=O)(OCC)Oc1ccc(Br)cc1Cl", "note": "(configuration not stated)", "outcome": "inactive"},
      {"smiles": "CC(Oc1cccc(Cl)c1)C(=O)O", "note": "(configuration not stated)", "outcome": "inactive"},
      {"smiles": "CCOP(=S)(Oc1cnc(C(C)(C)C)nc1)OC(C)C", "note": "(configuration not stated)", "AC50": "91.8 µM (active) and 12 µM (active)"},
      {"smiles": "CC(C)=CC1C(C(=O)OCN2C(=O)C3=C(CCCC3)C2=O)C1(C)C", "note": "(configuration not stated)", "outcome": "inactive"}
    ]}
  ]
}
